VACV Venus inh: qHTS for Stage-Specific Inhibitors of Vaccinia Orthopoxvirus: Venus Reporter Primary qHTS; Vaccinia virus Venus reporter expression, fluorescence; Potency, µM (doses to about 36.5 µM), without a hit: at the highest dose activity change, negative = inhibition, hits mostly inhibitors; 330,000 compounds, 0.46% hits; calls by dose curve; tested in A549 cells; also: % is scaled to controls: 0 for no effect and ±100 for the full control effect; nearly all actives have a fitted effect of over 30% in size
Vaccinia mCherry: qHTS for Stage-Specific Inhibitors of Vaccinia Orthopoxvirus: mCherry Reporter Primary qHTS; Vaccinia virus mCherry reporter infection, fluorescence; Potency, µM (highest dose often 36.5 µM), inactives show at the highest dose activity change, negative = inhibition, most hits filed as inhibitors; 310,000 compounds, 0.63% hits; calls by dose curve; tested in A549 cells; also: % is scaled to controls: 0 for no effect and ±100 for the full control effect; nearly all actives have a fitted effect of over 35% in size
HCV inh: qHTS Assay for Inhibitors of Hepatitis C Virus (HCV); 340,000 compounds, 3.4% hits; AID 651820, 2012; Potency, µM (highest dose often 41.8 µM), without a hit: top-dose activity change, negative = inhibition, hits mostly inhibitors; Huh7.5.1 HCVcc-Cre infection, luciferase reporter, 44 h; also: % is scaled to controls: 0 for no effect and ±100 for the full control effect
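HCVcc-Cre virus at an moi near 0.5 was added right after compound to cells cultured 4 h from seeding (1,000 cells/well). Luciferase activity was determined 44 h later, 15 min after substrate addition at RT.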
NS1 inh: qHTS Assay for Inhibitors of Influenza NS1 Protein Function; Potency, µM (top dose mostly 46.1 µM), inactives show at the top dose activity, positive = more growth; 270,000 compounds, 0.4% hits; AID 2326, 2010; calls by dose curve; also: actives are rising curves; nearly all actives have a fitted effect of over 50% in size
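A cell-based growth assay was used: compounds that relieve NS1-induced slow growth of budding yeast raise OD600. Assay medium was yeast nitrogen base with ammonium sulphate and -URA supplement, pH 6.0, with 2% galactose.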
Pf growth 96h: Primary qHTS for delayed death inhibitors of the malarial parasite plastid, 96 hour incubation; AID 504834, 2011; 320,000 compounds, 6.9% hits; P. falciparum luciferase reporter growth, 96 h; Potency, µM (highest dose often 28.7 µM), for the others: top-dose activity change, negative = inhibition, most hits filed as inhibitors; also: % is scaled to controls: 0 for no effect and ±100 for the full control effect
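Two parasite generations (96 h, 37 C, 5% CO2) of compound exposure in infected erythrocytes (0.05% parasitemia, 2% hematocrit). Luciferase-reporter P. falciparum; decreased luminescence indicates inhibited growth, aimed at apicoplast-acting delayed death.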
Pf growth 48h: Primary qHTS for delayed death inhibitors of the malarial parasite plastid, 48 hour incubation; P. falciparum luciferase growth in erythrocytes, 48 h; Potency, µM (highest dose often 28.7 µM), without a hit: at the top dose activity change, negative = inhibition, usual class: inhibitors; 310,000 compounds, 5.9% hits; AID 504832, 2011; also: % is scaled to controls: 0 for no effect and ±100 for the full control effect
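Luciferase-expressing P. falciparum in infected erythrocytes (2% hematocrit, 0.1% parasitemia final) in RPMI 1640/0.5% Albumax were exposed to compound for 48 hours at 37 C, 5% CO2; growth read as luminescence.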
The depositor's hits bear a star; i = inactive; ? = inconclusive; . = no result given; [ ] = another dose, or the depositor's remark. Shown are actives, neighbours in structure and some others; about 11% of the full set was active somewhere. Unless noted, calls follow the shape of the dose curve; as a rule, active = well fitted inhibition curve with a large enough effect; inconclusive = small, poorly fitted or top-dose-only effect, or another doubt; inactive = no such curve, though single readings can be large or run the other way. Potency is read from the fitted curve at half-maximal effect.

SMILES	VACV Venus inh	Vaccinia mCherry	HCV inh	NS1 inh	Pf growth 96h	Pf growth 48h
O=C(CSc1nc(=O)n(Cc2ccco2)c2c1CCC2)Nc1ccccc1C(F)(F)F	-21%	-10%	.	.	.	.
CC(OC(=O)c1ccc(OCC2CCCO2)cc1)C(=O)N(C)Cc1ccccc1 (stereo not given)	-13%	i	-4%	.	4.7µM*	3.3µM*
Cc1ccc(-c2nnc(N)o2)cc1	-9%	-6%	15%	6%	2%	19%
COc1cc(C2C3=C(CC(c4ccco4)CC3=O)Nc3ccccc3N2C(C)=O)cc(OC)c1OC (stereo not given)	-1%	.	7%	17%	33%	-10%
O=c1c(S(=O)(=O)c2cccc(Cl)c2)cn(Cc2ccccc2)c2cc(N3CCOCC3)c(F)cc12	-16%	i	.	.	.	.
C=CC[C@H]1CC(C)=C[C@H](CC=C)N1	-16%	i	18%	.	?	0.93µM*
CC(C)N(Cc1ccccc1)C(=O)CN1C(=O)CSc2ccc(S(=O)(=O)N3CCCC3)cc21	-16%	-19%	.	.	.	.
O=C(CSc1nnc(NC(=O)c2ccco2)s1)Nc1cccc(F)c1	-12%	-3%	.	-12%	64%	65%
Cc1nn(C(=O)c2ccco2)c(C)c1Sc1ccc([N+](=O)[O-])cc1	-10%	i	-2%	6%	.	4%
O=C1/C(=C/c2cccnc2)CCC/C1=C\c1cccnc1	?	?	?	-38%	13µM*	10µM*
CNC[C@H](O)c1ccc(O)c(O)c1	-12%	-6%	12%	-6%	-15%	-4%
CCCCc1nc2ccccc2c(NC(=O)CNC(C)(C)C)c1CCC	-13%	-24%	?	-15%	-25%	-23%
Cc1cc(C)c2[nH]c(=O)c(C(c3nnnn3C(C)(C)C)N(Cc3ccco3)CC3CCCO3)cc2c1 (stereo not given)	.	.	-8%	9%	1.9µM*	.
Cc1c(CCC(=O)NCCCn2ccnc2)c(=O)oc2cc3oc4c(c3cc12)CCCC4	?	-19%	?	1%	?	10µM*
COc1ccc2c(c1)-c1nc(NC(=O)c3cccs3)sc1CC2	?	.	-26%	?	15%	?
CCOC(=O)CSc1nnc2c(n1)C1(C)CCC2C1(C)C (stereo not given)	-7%	-7%	12%	-12%	3.3µM*	-11%
O=C1N/C(=N/N=C/c2ccc(O)cc2)SC1Cc1ccccc1 (stereo not given)	-7%	?	23%	9%	?	?
CCOC(=O)c1ccccc1NS(=O)(=O)c1ccc(OCC)cc1	.	.	?	-17%	9.3µM*	.
CCCCC[C@H](O)/C=C\[C@@H]1[C@H](O)CC(=O)[C@@H]1CCCCCCC(=O)O	.	.	.	.	5.1µM*	?
CCCN1C(=O)c2ccccc2NC1c1ccc(Cl)cc1 (stereo not given)	.	.	9%	-4%	20%	13µM*
OCCC1CN(Cc2cccn2-c2ncccn2)CCN1Cc1ccccc1 (stereo not given)	-13%	-11%	3%	-4%	13µM*	-6%
Cc1c(C(=O)Nc2ccc3c(c2)OCCO3)sc2nc(-c3ccccc3)cn12	-28%	?	2.5µM*	-24%	?	?
COc1ccc(OCC(=O)NCC(c2ccc(OC)cc2)N2CCCCC2)cc1 (stereo not given)	-4%	-2%	-1%	2%	29%	?
Cc1ccc(S(=O)(=O)N2CCOCC2)cc1C(=O)N1CCN(c2ccc(C(F)(F)F)cn2)CC1	-6%	i	10µM*	.	.	.
CC(C)(C)NC(=O)C(c1ccc(O)cc1)N(Cc1ccco1)C(=O)Cn1nnc(-c2cccs2)n1 (stereo not given)	-14%	-20%	1%	7%	-12%	13µM*
SMILES	VACV Venus inh	Vaccinia mCherry	HCV inh	NS1 inh	Pf growth 96h	Pf growth 48h
CC1Cc2cc(S(=O)(=O)N3CCC(C(=O)Nc4ccccn4)CC3)ccc2N1C(=O)C1CCC1 (stereo not given)	-28%	-23%	7.9µM*	-12%	?	?
CCC(O)C1CCN(Cc2cn(Cc3ccccc3)nc2-c2cc3ccccc3o2)CC1 (stereo not given)	-27%	-7%	?	2%	0%	5.2µM*
Cc1ccc(Nc2nc(CSc3nnc(-c4ccccc4)n3C)cs2)cc1	-30%	-17%	?	-4%	?	80%
CCN(CC(=O)Nc1ccc2c(c1)OCCO2)C(=O)COc1cc(C)ccc1Cl	-1%	i	?	.	-21%	12%
Cc1cc(NC(=O)c2cccc(S(=O)(=O)N3CCCCCC3)c2)n(-c2ccccn2)n1	-22%	.	7%	-37%	-8%	16%
COc1ccc(NS(=O)(=O)c2cc(NC(=O)C3CCCO3)ccc2N2CCCCC2)cc1 (stereo not given)	-9%	-16%	?	.	?	5.2µM*
O=P(OCC1CCCO1)(OCC1CCCO1)OCC1CCCO1 (stereo not given)	-11%	-13%	1%	.	.	.
Cc1ccc2ccc[n+](Cc3ccccc3)c2c1	-28%	-20%	?	.	0.52µM*	0.41µM*
Cc1c(C)c2c(c(C)c1O)CCC(C)(COc1ccc(CC3SC(=O)NC3=O)cc1)O2 (stereo not given)	-7%	-13%	.	.	6µM*	?
O=C(Cc1ccccc1)NCC(=O)N1CCCCCC1	.	.	14%	1%	?	.
CC(C)(c1ccccc1)c1ccc(OCC(O)CNC2CCN(Cc3ccccc3)CC2)cc1 (stereo not given)	?	-13%	8.9µM*	.	2.1µM*	3.3µM*
Cc1onc(-c2c(Cl)cccc2Cl)c1C(=O)N/N=C(\N)COc1ccc(Cl)cc1	.	.	2.8µM*	-15%	?	2.3µM*
COC(=O)c1[nH]c2ccccc2c1NC(=O)CCN1CCN(C2CCCCC2)CC1	.	.	.	-7%	4%	-16%
COc1ccc(C(=O)NC(=S)NNC(=O)c2cccc(C)c2)cc1	-3%	?	-8%	.	.	.
O=C(COc1ccc(S(=O)(=O)NC2CCCC2)cc1)N1CCCCCC1	-15%	i	3%	0%	.	?
Cc1ccc(-n2c(C)cn(C(=O)c3ccccc3)c2=S)cc1	.	.	?	-20%	-24%	-17%
CCOC(=O)c1sc(NC(=O)CSc2nccc(C)n2)nc1C	.	.	-19%	0%	0%	-21%
COc1ccc(OC)c(CN2CCC(CO)(CCOc3ccccc3)CC2)c1	-8%	i	0%	2%	-7%	13µM*
Cn1cccc1-c1cc(C(=O)N/N=C/c2cc(Br)ccc2O)[nH]n1	-10%	?	5µM*	23%	10%	?
O=C1CCCC2=C1C1c3ccccc3C(=O)N1c1ccc(C(=O)c3ccccc3)cc1N2 (stereo not given)	-19%	-11%[1.46 µM]	?	8%	89%	2.3µM*
CC(C)(C)OC(=O)NCCCCCNC(=O)c1[nH]cnc1C(=O)NC1CCN(C(=O)OC(C)(C)C)CC1	-21%	-16%	?	.	2.1µM*	9.3µM*
Cn1cccc1-c1cc(C(=O)N/N=C/c2ccc(F)cc2)[nH]n1	-17%	-10%	7%	16%	-13%	3%

Source: PubChem BioAssay (National Center for Advancing Translational Sciences (NCATS))
